High-throughput results as filed in PubChem BioAssay.
Only some compounds are listed: those with a hit (about 7.3% of all), similar ones and a draw of the others.
SMN2 splice enh: qHTS Assay for Enhancers of SMN2 Splice Variant Expression; HEK293 SMN2-luciferase splicing reporter, luminescence, 30-36 h; Potency, µM (top dose mostly 46.1 µM), for inactives: at the top dose activity change, positive = activation, usual class: activators; 210,000 compounds, 2.8% hits; AID 1458, 2008; further: % of control where 0% means no effect; nearly all actives have a fitted effect of over 55% in size
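HEK293 cells carry an SMN2 […]–luciferase reporter in which exon 7 inclusion puts luciferase in frame. Cells were plated 10-12 h before compound addition, then incubated 30-36 h at 37C. ONE-Glo luminescence was read; sodium butyrate at 4.5 mM final served as control.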
NPC1 prom act: qHTS Assay for NPC1 Promoter Activators; Huh7 NPC1 promoter luciferase reporter, 24 h; Potency, µM (doses to about 9.22 µM), for inactives: at the highest dose activation, usual class: activators; 320,000 compounds, 2.4% hits; AID 485313, 2010; further: % of control where 0% means no effect; nearly all actives have a fitted effect of over 60% in size
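Compounds in DMSO were transferred onto Huh7 NPC1-luciferase reporter cells pre-incubated 2 h; after 24 h at 37 °C, Amplite reagent was dispensed and luminescence recorded 10 min later.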
Luc counter: Counterscreen for Luciferase (Kinase-Glo TM) Inhibition | 200,000 compounds, 0.28% hits | Potency, µM (highest dose often 38.3 µM), for inactives: at the highest dose activity change, negative = inhibition, most hits filed as inhibitors | AID 1379, 2008 | Kinase-Glo luciferase, ATP luminescence, 8 min | Luciferin 4-monooxygenase (Photuris pensylvanica), Q27757; further: on the % scale 0 is the no-effect control and ±100 the full control effect; nearly all actives have a fitted effect of over 60% in size
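Light output from Kinase-Glo luciferase with luciferin and 10 uM ATP in 50 mM imidazole pH 7.2, KCl, MgCl2, Tween 20, BSA; compound pin-delivered, 8-min ambient incubation, then luminescence read.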
Rab9 prom act: qHTS Assay for Rab9 Promoter Activators. AID 485297, 2010. Potency, µM (highest dose often 9.22 µM), for inactives: at the highest dose activation, negative = inhibition, hits mostly activators. Huh7 Rab9 promoter-luciferase reporter, luminescence, 24 h. 320,000 compounds, 2.8% hits; further: % of control where 0% means no effect; nearly all actives have a fitted effect of over 60% in size
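Stable Rab9-luc Huh7, 1500 cells/well, 2 h settle; cmpd in DMSO, 24 h, 37 °C/5% CO2; luciferase reagent 10 min RT; luminescence.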
ELG1 genotoxic: qHTS screen for small molecules that induce genotoxicity in human embryonic kidney (HEK293T) cells expressing luciferase-tagged ELG1. HEK293T ELG1-luciferase reporter, luminescence, 16 h. Potency, µM (series often up to 46 µM), inactives show top-dose activity change, positive = activation, usual class: activators. 330,000 compounds, 1.3% hits; further: % of control where 0% means no effect; nearly all actives have a fitted effect of over 60% in size
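16 hr compound incubation (37 °C, 5% CO2) of HEK293T cells carrying luciferase-tagged ELG1; luciferase then measured by ONE-Glo luminescence after 30 min at RT.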
FLuc counter: qHTS profiling assay for firefly luciferase inhibitor/activator using purifed enzyme and Km concentrations of substrates (counterscreen for miR-21 project) | 360,000 compounds, 6.9% hits | AID 588342, 2011 | Luciferin 4-monooxygenase (Photinus pyralis), P08659 | Potency, µM (doses to about 57.5 µM), for inactives: top-dose activity change, negative = inhibition, usual class: inhibitors | purified FLuc, Km substrates, luminescence inhibition;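 further: plate controls were vehicle for no effect and reference inhibitor for full effect; nearly all actives have a fitted effect of over 55% in size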
Target sequence (P08659 whole entry, looked up): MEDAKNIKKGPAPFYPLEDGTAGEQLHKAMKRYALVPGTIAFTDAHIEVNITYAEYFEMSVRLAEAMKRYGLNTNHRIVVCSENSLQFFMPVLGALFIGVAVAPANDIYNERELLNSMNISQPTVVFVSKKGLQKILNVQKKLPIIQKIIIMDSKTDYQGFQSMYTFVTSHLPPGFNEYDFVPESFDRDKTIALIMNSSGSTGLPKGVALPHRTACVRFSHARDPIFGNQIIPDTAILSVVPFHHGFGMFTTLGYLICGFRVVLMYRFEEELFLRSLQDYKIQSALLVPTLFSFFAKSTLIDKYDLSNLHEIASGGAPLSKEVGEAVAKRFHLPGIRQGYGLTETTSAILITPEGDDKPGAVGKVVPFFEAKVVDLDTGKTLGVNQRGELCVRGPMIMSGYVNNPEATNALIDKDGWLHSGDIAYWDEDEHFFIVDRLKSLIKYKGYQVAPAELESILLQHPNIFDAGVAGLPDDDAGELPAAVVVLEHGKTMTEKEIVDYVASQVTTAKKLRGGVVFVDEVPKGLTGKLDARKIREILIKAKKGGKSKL
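Purified P. pyralis luciferase (10nM final) with 10uM D-luciferin and 10uM ATP (Km levels) in 50mM Tris acetate pH 7.5, 10mM Mg acetate, 0.01% Tween-20, 0.05% BSA; qHTS 6-point titration, ~60 µM downward; luminescence read.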
* marks the source's active call; other numbers are inactive results; ? = inconclusive; . = no result given; [ ] = dose if it differs, or a comment. The call rests on the fitted dose curve; in most records, active means well fitted curve in the direction sought with a large enough effect; inconclusive means small, poorly fitted or top-dose-only effect, or another doubt; inactive means no such curve, though single readings can be large; an effect the other way counts as inactive or inconclusive. Potency means the concentration at half of the fitted maximal effect.

SMILES	SMN2 splice enh	NPC1 prom act	Luc counter	Rab9 prom act	ELG1 genotoxic	FLuc counter
COc1ccc(C2c3cccn3CCN2S(=O)(=O)c2ccccc2[N+](=O)[O-])cc1OC (stereo unspecified)	.	.	.	.	.	5%
Cc1c(C(=O)Nc2nnc(C(F)(F)F)s2)oc2ccccc12	-14%	?	0%	?	8%	11µM*
Cc1ccc(C(=O)Nc2ccc(N3CCOCC3)cc2)cc1	.	2.8µM*	.	4µM*	21µM*	12µM*
CCCCCN(C(=O)CSc1n[nH]c(-c2ccc(C)cc2)n1)c1c(N)n(CCCC)c(=O)[nH]c1=O	.	0%	.	23%	9%	2.7µM*
N#Cc1cc2c(nc1SCc1ccncc1)CCC2	11µM*	?	-2%	?	?	?
COc1ccc(-c2cn3ccccc3n2)cc1[N+](=O)[O-]	11µM*	4µM*	?	1.4µM*	?	1.7µM*
Cc1ccc(/C=C/C(=O)NCc2cccs2)o1	13%	8%	2%	16%	6%	?
CCOC(=O)c1ccc(NC(=O)c2ccc(NS(C)(=O)=O)cc2)cc1	-13%	-4%	1%	-2%	-3%	?
Cc1ccc(NC(=O)CSc2nccn2Cc2ccco2)cc1	.	?	.	4.5µM*	?	19µM*
COC(=O)c1ccc(C)c(NC(=O)CCc2ccc(OC)c(OC)c2)c1	-32%	0%	6%	-10%	-16%	5%
CC(=O)c1cccc(NC(=O)c2cnn3ccccc23)c1	.	5µM*	?	3.2µM*	12µM*	12µM*
N#CC(c1ccccc1O)N1N=C(c2ccccc2)CC1c1ccccc1 (stereo unspecified)	.	16%	.	?	?	9.5µM*
C/C=C/C(=O)Nc1nnc(C2CCCCC2)s1	.	-4%	-2%	1%	1%	27µM*
CCCc1nc(C)cc(N2CCN(c3ccccc3)CC2)n1	.	2%	.	-4%	-6%	5%
CC(NC(=O)/C=C/c1ccco1)c1nc2ccccc2n1Cc1c(Cl)cccc1Cl (stereo unspecified)	-3%	7%	-1%	14%	-1%	2%
CCc1ccc(C2CC(=O)Nc3c2c(=O)n(C)c2ncnn32)cc1 (stereo unspecified)	-14%	.	.	.	.	-7%
O=C(NCCc1c[nH]c2ccccc12)C(=O)NCC(c1cccnc1)N1CCN(c2ccccc2)CC1 (stereo unspecified)	-90%	-9%	-1%	-23%	-2%	-2%
COC(=O)c1c(NC(=O)c2c(OC)cccc2OC)sc2c1CCCC2	4%	.	.	.	.	?
Cc1ccc2c(Cl)c(C(=O)N/N=C/c3cccn3C)sc2c1	13µM*	15%	-9%	?	?	?
N/C(=N\OC(=O)CCC1CCCC1)c1cccnc1	15%	-1%	-3%	0%	6%	13µM*
Nc1ccc(Cc2nc3cc4ccccc4cc3[nH]2)cc1	13µM*	?	-4%	?	14%	19µM*
Cc1ccc(N=Nc2c(O)c3ccccc3[nH]c2=O)c(S(=O)(=O)N(C)C)c1	-2%[9.22 µM]	7%	-2%[7.66 µM]	23%	?	1.3µM*
Nc1nc(CSc2ccccn2)nc(Nc2ccccc2)n1	11µM*	2.8µM*	1%	1.4µM*	?	9.5µM*
O=C1NCCN1CCNS(=O)(=O)c1ccccc1[N+](=O)[O-]	.	-3%	.	8%	2%	-2%
Cc1ccc(-c2ccc(CO)o2)cc1N	-47%	8%	-4%	-9%	-19%	-18%
SMILES	SMN2 splice enh	NPC1 prom act	Luc counter	Rab9 prom act	ELG1 genotoxic	FLuc counter
COc1cc(NC(=O)c2cc(-c3ccc4c(c3)OCO4)on2)cc(OC)c1OC	3%	-33%	.	-28%	-2%	2%
Brc1ccc(-c2csc(-c3c[nH]c4ccccc34)n2)cc1	?	?	-3%	9%	10%	21µM*
O=C(N/N=C/c1cccs1)c1ccccn1	25µM*	3.5µM*	?	2.5µM*	?	11µM*
COc1c(C)cccc1C(=O)Nc1ccc(N2CCOCC2)c(Cl)c1	11µM*	1.6µM*	-7%	3.2µM*	8.2µM*	6.7µM*
C=CCSc1nnc(-c2ccccc2N=Cc2c(C)[nH]n(-c3ccccc3)c2=O)c(=O)[nH]1	-2%	6%	-1%	-4%	-8%	?
NC(=O)c1ccc(-c2ccccc2F)cc1	.	1%	.	16%	8%	?
CN(C)S(=O)(=O)c1ccc(-c2csc(-c3cccnc3)n2)cc1	.	-1%	.	18%	1%	?
CCOc1ccc(Cl)cc1CN1CCOCC1	-19%	-4%	-3%	0%	-1%	5%
CN(Cc1c(C(=O)N/N=C/c2ccccc2)nnn1-c1nonc1N)C1CCCCC1	.	-6%	.	-7%	-4%	-2%
CCOc1ccc(C(=O)Nc2cc(C)on2)cc1OCC	-3%	-1%	-3%	1%	12%	3%
COc1cccc(NC(=S)NN=C2CCCCCC2)c1	14µM*	3.5µM*	-2%	3.2µM*	?	8.5µM*
C=CCOC(=O)COc1ccc2c(C)c(C)c(=O)oc2c1	10%	0%	0%	-1%	2%	19µM*
Cc1csc(NC(=O)c2ccc(Br)s2)n1	.	21%	.	2%	?	4.8µM*
C/C(=N\O)c1ccc2[nH]ccc2c1	22%	-4%	-2%	?	15%	?
CCc1nc2ccc(C(=O)N3CCN(CC)CC3)cc2nc1CC	.	-3%	.	0%	1%	1%
CCCCc1nc2cc(C(=O)N3CCNC(=O)C3)ccc2o1	.	-3%	.	2%	2%	-3%
N/C(=N\OC(=O)/C=C/c1ccccc1)c1ccc(Cl)cc1	.	10%	.	-1%	-1%	?
O=C(CNC(=O)C1CCCCC1)Nc1cc(Cl)cc(Cl)c1	22%	1%	1%	-9%	-4%	2%
CCn1c(/N=C/c2c[nH]c3ccccc23)nc2ccccc21	.	0%	.	-3%	0%	0.54µM*
CN(N=Nc1ccc([N+](=O)[O-])cc1)c1ccccc1	20µM*	4µM*	0%	?	?	5.4µM*
O=c1cc(N2CCN(c3cccc(Cl)c3)CC2)[nH]c(=O)n1C1CCCCC1	7.9µM*	3%	0%	-33%	?	0%
Cc1cc(C(=O)COC(=O)c2ccc(F)cc2F)c(C)n1C1CC1	.	2.5µM*	.	2.8µM*	?	0.38µM*
